From PubChem BioAssay (NCATS)
Inconclusive results are not listed. Calls of active or inactive are those of the source. The call rests on the fitted dose curve; in most records, active means well fitted inhibition curve with a large enough effect; inconclusive means small, poorly fitted or top-dose-only effect; inactive means flat fitted curve, though single readings scatter.

System: Zika virus NS2B-NS3 protease
Assay: Primary screen GU AMC qHTS for Zika virus inhibitors (AID 1347154);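 further: 0% = no-inhibitor control and -100% = no-enzyme control; nearly all actives have a fitted effect of over 70% in size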
Settings: Zika NS2B-NS3 unlinked protease, AMC fluorogenic substrate; series mostly up to 54.1 µM; activity change, negative = inhibition: at the top concentration
Procedure, shortened: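 Fluorogenic AMC-substrate cleavage by noncovalent NS2B-NS3 protease complex (25 nM, pH 8.0 Tris buffer with Tween 20) followed for 15 minutes at room temperature (~20% conversion). Percent inhibition from ex340/em450 signal change, fitted by 4-parameter Hill equation.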

| SMILES | activity change, negative = inhibition | Potency |
| --- | --- | --- |
| O=c1[nH]cnc2c1ncn2[C@@H]1O[C@H](CO)[C@@H](O)[C@H]1O | -2.73% (inactive) |  |
| CCOC(CN1CCN(CC(C)C(=O)c2ccccc2)CC1)c1ccccc1 (stereo unspecified) | -3.5% [at 25.8 µM] (inactive) |  |
| CC(C)(C)C(=O)C(Oc1ccc(Cl)cc1)n1ccnc1 (stereo unspecified) | -1.1% (inactive) |  |
| O=C(CCCN1CCN(c2ccccn2)CC1)c1ccc(F)cc1 | -3.97% (inactive) |  |
| Cc1ccc2nc(N)[nH]c(=O)c2c1Sc1ccncc1 | -2.01% (inactive) |  |
| Nc1ccc(S(=O)(=O)Nc2ccccc2)cc1 | 1.85% (inactive) |  |
| O=C1OC(OC(=O)c2cccnc2Nc2cccc(C(F)(F)F)c2)c2ccccc21 (stereo unspecified) | 1.69% (inactive) |  |
| CCCCN(CCCC)CCCOC(=O)c1ccc(N)cc1 | -2.46% (inactive) |  |
| C[C@@H](O)[C@H](N)C(=O)O | -7.98% [at 25.8 µM] (inactive) |  |
| Nc1ccc(S(=O)(=O)NC(=O)c2ccccc2)cc1 | -3.58% (inactive) |  |
| OCC(O)CN1CCN(c2ccccc2)CC1 (stereo unspecified) | 6.03% (inactive) |  |
| OC[C@H]1O[C@@H](O[C@@H]2[C@@H](CO)O[C@](O)(CO)[C@H]2O)[C@H](O)[C@@H](O)[C@H]1O | -2.66% (inactive) |  |
| CCOC(=O)[C@H](CCc1ccccc1)N[C@@H](C)C(=O)N1C(=O)N(C)C[C@H]1C(=O)O | -8.49% (inactive) |  |
| CC(=O)Oc1ccc(C2(c3ccc(OC(C)=O)cc3)C(=O)Nc3ccccc32)cc1 | 0.223% (inactive) |  |
| Oc1cccc(O)c1 | 1.19% (inactive) |  |
| CS(=O)(=O)c1ccc([C@@H](O)[C@@H](CF)NC(=O)C(Cl)Cl)cc1 | 1.44% (inactive) |  |
| CCCCOc1cc(C(=O)OCCN(CC)CC)ccc1N | 3.04% (inactive) |  |
| O=C(O)[C@@H]1CSCN1 | 4.24% (inactive) |  |
| CC/C=C(\C(=O)N[C@@H]1C(=O)N2C(C(=O)OCOC(=O)C(C)(C)C)=C(COC(N)=O)CS[C@H]12)c1csc(N)n1 |  | inactive |
| COc1ccc2[nH]c(S(=O)Cc3ncc(C)c(OC)c3C)nc2n1 (stereo unspecified) | -10.9% (inactive) |  |
| CCOc1nc2cccc(C(=O)O)c2n1Cc1ccc(-c2ccccc2-c2nn[nH]n2)cc1 | -2.26% (inactive) |  |
| Nc1nc2c(ncn2CCC(CO)CO)c(=O)[nH]1 | 1.47% (inactive) |  |
| CCOc1ccc2ccccc2c1C(=O)N[C@@H]1C(=O)N2[C@@H]1SC(C)(C)[C@@H]2C(=O)O | -0.0947% (inactive) |  |
| CCN(CC)C(=O)Nc1ccc(OCC(O)CNC(C)(C)C)c(C(C)=O)c1 (stereo unspecified) | -0.622% (inactive) |  |
| CC1(C)OC(=O)NC1=O | -4.13% (inactive) |  |
| Cc1c(Cl)cccc1Nc1ccccc1C(=O)O | -13.8% (inactive) |  |
